According to PubChem BioAssay AID1851 (National Center for Advancing Translational Sciences (NCATS), 2009):
The whole screen tested about 16,000 compounds, of which about 2,600 (16%) were called active. Inconclusive results (about 20%) are left out. The call rests on the fitted dose curve; in most records, active means well fitted curve in the direction sought with a large enough effect; inconclusive means small, poorly fitted or top-dose-only effect, or effect the other way; inactive means no such curve, though single readings can be large or run the other way. Not all results are given here.

The compounds below were run against Cytochrome P450 2D6 (Homo sapiens) (UniProt P10635) (assay: Cytochrome panel assay with activity outcomes). Conditions: recombinant CYP, pro-luciferin dealkylation, luminescence, p450-cyp2d6; series mostly up to 57.1 µM.
On the % scale 0 is the no-effect control and ±100 the full control effect.

Chain of Cytochrome P450 2D6 (Homo sapiens) (P10635 whole entry, looked up): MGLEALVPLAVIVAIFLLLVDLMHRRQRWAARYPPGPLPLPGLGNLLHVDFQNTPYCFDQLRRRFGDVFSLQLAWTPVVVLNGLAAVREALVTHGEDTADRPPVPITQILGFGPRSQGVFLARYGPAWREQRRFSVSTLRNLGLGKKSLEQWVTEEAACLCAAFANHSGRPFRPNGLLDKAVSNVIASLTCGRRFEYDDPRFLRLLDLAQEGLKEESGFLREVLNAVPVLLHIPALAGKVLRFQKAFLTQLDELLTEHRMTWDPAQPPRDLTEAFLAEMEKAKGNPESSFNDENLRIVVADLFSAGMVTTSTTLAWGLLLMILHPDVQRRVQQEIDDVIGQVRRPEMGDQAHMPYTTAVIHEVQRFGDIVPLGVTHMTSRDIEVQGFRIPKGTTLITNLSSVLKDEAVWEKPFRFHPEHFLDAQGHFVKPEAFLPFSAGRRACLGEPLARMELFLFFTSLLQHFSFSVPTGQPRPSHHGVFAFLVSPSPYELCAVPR

For `C[C@H](N=C(NC#N)Nc1ccncc1)C(C)(C)C`, which AC50 is on record?
The AC50 was “inactive”.

How did the AC50 turn out when `Cc1nn(CC(=O)NCCN2CCOCC2)c(C)c1[N+](=O)[O-]` was run?
Its AC50 is “inactive”.

How did the AC50 turn out when `CCOc1c2ccc(C(=O)NCCCCc3ccccc3)cc2nn1C` was run?
The AC50 was 282 nM (active).

For `CC(=O)NC1C(OCCOc2ccc(Cl)cc2Cl)OC(COC(C)=O)C(OC(C)=O)C1OC(C)=O` (stereo unspecified), which AC50 is on record?
Its AC50 is “inactive”.

Which AC50 does the source give for `Nc1c(-c2cccs2)cnn1-c1nc(-c2ccc(Cl)cc2Cl)cs1` here?
Its AC50 is “inactive”.

With `CC1(C)CC(=O)C2=C(C1)N(c1ccc(F)cc1)C(N)=C(C#N)C2c1cccs1` (stereo unspecified) as the compound, how does the AC50 read?
The AC50 was “inactive”.

How did the AC50 turn out when `OC(COCC1COc2ccccc2O1)CN1CCN(c2ccccc2F)CC1` (stereo unspecified) was run?
The AC50 was 2240 nM (active).

How did the activity, negative = inhibition turn out when `O=[N+]([O-])c1ccccc1N=Nc1c(O)[nH]c2ccc(S(=O)(=O)O)cc12` was run?
Its activity, negative = inhibition is -12.1% [at 11.4 µM] (inactive).

Which AC50 does the source give for `CCCN1C2=NCCCN2c2ccccc21` here?
The AC50 was 7080 nM (active).

With `Cc1ccccc1NC(=O)c1cnc(Nc2nc3ccccc3s2)nc1C` as the compound, how does the AC50 read?
Its AC50 is “inactive”.

Which AC50 does the source give for `Cc1cccc(C(=O)N2CCN(c3ccc([N+](=O)[O-])c(NCc4ccco4)c3)CC2)c1` here?
Its AC50 is “inactive”.

Which AC50 does the source give for `O=C(NCC1COc2ccccc2O1)C1C2C=CC3(CN(Cc4cccs4)C(=O)C13)O2` (stereo unspecified) here?
Its AC50 is 14100 nM (active).

`COC(=O)C/C=C\[C@H](C)[C@H](CO)NS(=O)(=O)c1ccc(C)cc1` was tested. Which activity, negative = inhibition did it give?
The activity, negative = inhibition was -10.6% [at 11.4 µM] (inactive).

With `COC(=O)N1CCC2(CCCN(C(=O)Nc3cccc(F)c3)C2)CC1` as the compound, how does the AC50 read?
Its AC50 is “inactive”.

`O[C@H](C[C@@H]1CCCCN1)c1ccc2c(c1)oc1ccccc12` was tested. Which AC50 did it give?
The AC50 was 100 nM (active).

`NC(N)=N[C@H](CCC(=O)O)C(=O)O` was tested. Which AC50 did it give?
Its AC50 is “inactive”.

With `COc1ccc(Cc2n[nH]c(=O)c3ccccc23)cc1OC` as the compound, how does the AC50 read?
The AC50 was “inactive”.

For `C[C@](N)(COP(=O)(O)O)C(=O)O`, which AC50 is on record?
The AC50 was “inactive”.

`Cn1c(=O)c2[nH]c(-c3ccc(S(=O)(=O)O)cc3)nc2n(C)c1=O` was tested. Which AC50 did it give?
The AC50 was “inactive”.

For `Cc1oc(C(C)(C)C)cc1C(=O)Nc1cccc(/C=C/C(=O)O)c1`, which AC50 is on record?
Its AC50 is “inactive”.

Which AC50 does the source give for `COc1cc2c(cc1OC)C(C(=O)Nc1ccc3c(c1)OCCO3)C(c1cccnc1)N(C)C2=O` (stereo unspecified) here?
Its AC50 is “inactive”.

Which AC50 does the source give for `COC(=O)[C@H]1C[C@@H]1[C@H](NC(=O)c1cc(C)on1)c1ccccc1` here?
Its AC50 is “inactive”.

With `O=C(Oc1ccccc1)N1CCC2(CC1)CCN(c1ncccn1)CC2` as the compound, how does the AC50 read?
Its AC50 is “inactive”.

Which AC50 does the source give for `COc1ccccc1-c1nc(N2CCN(C)CC2)c2ccccc2n1` here?
The AC50 was “inactive”.

With `COc1ccccc1N(CC(=O)NCC1CCCO1)C(=O)CNS(=O)(=O)c1ccc(C)cc1` (stereo unspecified) as the compound, how does the AC50 read?
Its AC50 is “inactive”.

Which AC50 does the source give for `O=C(O)CCCCCn1c(SCC(=O)N2CCCC2)nc2ccsc2c1=O` here?
Its AC50 is “inactive”.
